# From PubChem
# The list is not random: actives were taken first. Their share in the collection is about 3.6%.
# TROY signal inh: inhibitors of TROY-dependent NF-kB signaling; Q293 LMP1-TROYcd NF-kB luciferase reporter, 4 h; inhibition, % at 10 µM; actives 0.98% (n = 360,000);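 active = compounds whose plate-normalised and pattern-corrected inhibition of the luciferase reporter signal at the single screening dose is 50% or more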
# LMP1 NFkB inh: Epstein-Barr LMP1 NF-kappaB reporter inhibition. LMP1-induced NF-kappaB luciferase reporter cells, luminescence. actives 0.69% (n = 350,000). inhibition, % at 12.5 µM; in the data active = inhibition above about 41%; inconclusive = no clear call, values can overlap the other calls
# LGR2 inh: inhibitors of bursicon-induced Drosophila LGR2 receptor cAMP signaling | HEK293 LGR2, CRE-luciferase, bursicon-stimulated, 4 h | inhibition, % at 9.99 µM | actives 0.35% (n = 380,000) | AID 720647;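 active = drop in luminescence signal, shown as inhibition above about 50% in the replicate tests, limit read from the data, passing the limit was not always enough; inconclusive = probably only some replicates passing the limit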;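 note: agonist challenge used bursicon conditioned medium at about half maximal strength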
# TWEAK Fn14 block: TWEAK-Fn14 signaling inhibition; inhibition, % at 10 µM; actives 2% (n = 360,000); TWEAK-stimulated Fn14 reporter cells, luciferase luminescence, 8 h; in the data active = inhibition above about 50%
# HSF-1 act: increases HSF-1 driven luciferase reporter signal. NIH3T3-HGL HSF-1 luciferase reporter, MG132, 8 h; 100% = twice DMSO control signal. activation, % at 9 µM. actives 1.7% (n = 300,000). AID 504408;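 active = mean replicate activation of at least 50% with a set share of replicates each reaching 50%; inconclusive = only one of those two conditions met; inactive = mean below 50% and too few replicates reaching it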
# HSF1 inhib: HSF1 inhibition | NIH3T3-HGL HSE-luciferase, MG132-induced, luminescence 8 h; hits give low values | activity change, negative = inhibition, % at 7.5 µM (by protocol) | actives 0.77% (n = 300,000) | AID 2098;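 active = more than half of replicate wells show activity change below -50%, luminescence cut by over half; inconclusive = some wells, but at most half, below -50%; inactive = no replicate well below -50%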;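 note: luciferase reports HSF-1 transcriptional activity via heat shock element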
# A number is an active result; - = inactive; ? = inconclusive; . = not tested or not shown.
SMILES,TROY signal inh,LMP1 NFkB inh,LGR2 inh,TWEAK Fn14 block,HSF-1 act,HSF1 inhib
Cc1nnsc1S(=O)c1ccc(Cl)cc1 (stereo unspecified),-,-,-,-,-,-
CCOc1ccc(C(=O)Cc2cc3cccc(OC)c3oc2=O)cc1,-,-,-,-,-,-
CC1(C)CCC(=O)N(c2ccc(OC(F)(F)F)cc2)C1=O,-,-,-,-,-,-
NC(=O)c1cccc(-c2cnc(N)c(C(=O)c3cccnc3)n2)c1,51,-,.,84,.,.
O=[N+]([O-])c1cc(Cc2ccccc2)cc(C=Nc2ccc(N3CCOCC3)cc2)c1O,-,-,.,-,-,-
CC(C)n1nc(C(=O)Oc2ccc(Cl)cc2)c2ccccc2c1=O,-,-,-,51,-,-
C[C@H](CO)N1C[C@H](C)[C@H](CN(C)C(=O)Nc2cccc3ccccc23)OCCCC[C@H](C)Oc2ccc(NC(=O)NC3CCCCC3)cc2C1=O,.,.,60.0,.,.,.
CC(C)(C)NC(=O)C1CC(=O)OC12CCOC(C)(C)C2 (stereo unspecified),-,-,-,-,-,-58
COc1ccc(S(=O)(=O)Nc2cccc(S(=O)(=O)N3CCCCCC3)c2)cc1,-,-,-,-,-,-
C[n+]1cccc(C(=O)NNC(=O)C23CC4CC(CC(C4)C2)C3)c1,52,-,-,-,-,-
N#CC1=C(N)SC(N)=C(C#N)C1c1cccc(Oc2ccccc2)c1,62,-,-,-,-,-
CC1CCC(C(C)C)C(OC(=O)Cn2c(-c3ccc(F)cc3)[n+](C)c3ccccc32)C1 (stereo unspecified),-,-,?,-,.,.
COc1cc(C=O)ccc1OC(=O)c1ccc(C(C)C)cc1,-,-,-,-,-,-91
COCC(=O)Nc1ccc2c(c1)OC[C@H](C)N(C(=O)NC(C)C)C[C@@H](C)[C@H](OC)CN(C)C2=O,.,.,-,.,.,.
CC(NC(=O)c1csc2ccccc12)C1CCCO1 (stereo unspecified),-,-,.,-,-,-
CCCNC(=O)N[C@@H]1C=C[C@H](CC(=O)NC2CCC2)O[C@@H]1CO,.,.,-,.,.,.
C(=C\c1ccco1)/c1ccc2ccccc2n1,-,.,-,-,-,-
Cc1nnnn1/C(=C\c1ccccc1)C(=O)OCC(=O)Nc1cccc(S(=O)(=O)N(C)C)c1,-,-,-,72,.,.
C[C@@H]1CCCCO[C@H](CN(C)Cc2ccc(C(F)(F)F)cc2)[C@H](C)CN([C@H](C)CO)C(=O)c2cc(NS(=O)(=O)c3cn(C)cn3)ccc2O1,.,.,-,.,.,.
Cc1cccc(C(=O)n2c(=S)nc3cc(C)ccn32)c1,70.9,-,79.8,85.4,-,-
CC(NC(=O)c1ccco1)c1nc(-c2ccc(C(C)(C)C)cc2)no1 (stereo unspecified),-,-,-,57,-,-
C=C1C(=O)C23CCC4C(C)(C(=O)OC)CCCC4(C)C2CCC1(O)C3 (stereo unspecified),88,62,.,98,.,.
Clc1ccc(-c2nnc(SCc3nc4ccccc4[nH]3)o2)c(Cl)c1,-,-,.,-,75,-
COc1ccc(-c2cc3nc(NCc4ccc(N(C)C)cc4)n(C)c(=O)c3s2)cc1OC,-,.,74,80,.,.
COc1cccc(NC(=O)N[C@H]2C=C[C@H](CC(=O)NCc3ccccn3)O[C@H]2CO)c1,.,.,-,.,.,.
SMILES,TROY signal inh,LMP1 NFkB inh,LGR2 inh,TWEAK Fn14 block,HSF-1 act,HSF1 inhib
Cc1sc2ncnc(N3CCC(C(=O)NNC(=O)COc4ccccc4Cl)CC3)c2c1C,-,-,-,-,-,-
OCCNCc1c(OCc2ccc(Cl)cc2)ccc2ccccc12,-,-,-,-,62,-
COC(=O)CS(=O)(=O)c1nnc([C@H](Cc2ccccc2)NC(=O)OC(C)(C)C)o1,-,-,.,-,?,-
Cc1ccc(SCc2cc(=O)[nH]c(SCC(=O)Nc3cc(Cl)ccc3Cl)n2)cc1,59,-,-,-,-,-
C[C@@H]1CN([C@H](C)CO)C(=O)c2c(c3ccccc3n2C)-c2ccccc2CO[C@@H]1CN(C)C(=O)c1cc(Cl)cc(Cl)c1,.,.,-,.,.,.
CCOc1ccc(/C=C2\SC(=S)N(CCC(=O)O)C2=O)cc1,58,47,-,86,-,-60
COc1ccc(S(=O)(=O)/N=C2\C=C(Nc3ccc(O)cc3)C(=O)c3ccccc32)cc1,-,74.0,100.7,101.5,-,-94.0
CN1C[C@H](O)COC[C@H]2O[C@@H](CC(=O)NC3CCC3)CC[C@@H]21,.,.,-,.,.,.
